# In the supplement of paper PMC10849652:
# Targets with a hit are over-represented here; the source holds about 8,800 in all. About 0.5% of all pairs of compound and target were hits.
# Compound: O=C(CCCCCCC(=O)Nc1ccccc1)NO [vorinostat]
# Assay: log2 fold change, soluble protein after heating vs DMSO (PISA); higher = thermal stabilisation; K562 lysate, 10 uM; active = over 0.2 and 3.5 SD of the protein, either way, in both replicates (recomputed)
# Summary of the method: (§1)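 Soluble protein was defined as the supernatant remaining after 21,000xg for 90 min, following pooling of heated aliquots and adjustment to 0.5% NP-40 at 4°C. Before that, crude K562 extract at 1 mg/mL protein in PBS pH 7.4 with 1 mM MgCl2 was treated with 10 μM compound for 30 min and heated for 3 min across 48°C-58°C. Quantification used TMTpro 16plex LC-MS/MS with channel sums equalised, and values are log-two fold changes in thermal stability relative to solvent controls from duplicates.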
# UniProt Q9BUJ2, sequence (Q9BUJ2 whole entry, looked up): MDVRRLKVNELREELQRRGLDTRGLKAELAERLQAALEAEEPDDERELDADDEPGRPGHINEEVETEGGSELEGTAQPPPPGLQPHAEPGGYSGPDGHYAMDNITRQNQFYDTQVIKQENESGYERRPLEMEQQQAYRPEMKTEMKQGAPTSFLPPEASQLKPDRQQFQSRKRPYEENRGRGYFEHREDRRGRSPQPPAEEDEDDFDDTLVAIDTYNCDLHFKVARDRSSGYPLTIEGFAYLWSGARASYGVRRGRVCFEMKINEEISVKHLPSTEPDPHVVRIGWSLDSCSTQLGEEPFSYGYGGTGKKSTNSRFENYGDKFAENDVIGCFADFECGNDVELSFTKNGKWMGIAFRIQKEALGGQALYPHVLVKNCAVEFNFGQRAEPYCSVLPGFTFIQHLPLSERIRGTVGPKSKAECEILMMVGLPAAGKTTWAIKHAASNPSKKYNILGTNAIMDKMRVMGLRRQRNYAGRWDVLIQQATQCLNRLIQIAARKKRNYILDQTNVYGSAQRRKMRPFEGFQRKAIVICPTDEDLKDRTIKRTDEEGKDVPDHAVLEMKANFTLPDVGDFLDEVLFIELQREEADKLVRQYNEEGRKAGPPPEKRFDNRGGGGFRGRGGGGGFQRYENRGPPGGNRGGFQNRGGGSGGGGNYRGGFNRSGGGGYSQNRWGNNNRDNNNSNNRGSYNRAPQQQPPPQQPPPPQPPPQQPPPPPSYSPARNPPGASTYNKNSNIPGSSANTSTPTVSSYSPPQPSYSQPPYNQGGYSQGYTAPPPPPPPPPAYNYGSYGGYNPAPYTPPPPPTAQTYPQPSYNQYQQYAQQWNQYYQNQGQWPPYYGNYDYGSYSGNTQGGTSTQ
# UniProt P52272, sequence (P52272 whole entry, looked up): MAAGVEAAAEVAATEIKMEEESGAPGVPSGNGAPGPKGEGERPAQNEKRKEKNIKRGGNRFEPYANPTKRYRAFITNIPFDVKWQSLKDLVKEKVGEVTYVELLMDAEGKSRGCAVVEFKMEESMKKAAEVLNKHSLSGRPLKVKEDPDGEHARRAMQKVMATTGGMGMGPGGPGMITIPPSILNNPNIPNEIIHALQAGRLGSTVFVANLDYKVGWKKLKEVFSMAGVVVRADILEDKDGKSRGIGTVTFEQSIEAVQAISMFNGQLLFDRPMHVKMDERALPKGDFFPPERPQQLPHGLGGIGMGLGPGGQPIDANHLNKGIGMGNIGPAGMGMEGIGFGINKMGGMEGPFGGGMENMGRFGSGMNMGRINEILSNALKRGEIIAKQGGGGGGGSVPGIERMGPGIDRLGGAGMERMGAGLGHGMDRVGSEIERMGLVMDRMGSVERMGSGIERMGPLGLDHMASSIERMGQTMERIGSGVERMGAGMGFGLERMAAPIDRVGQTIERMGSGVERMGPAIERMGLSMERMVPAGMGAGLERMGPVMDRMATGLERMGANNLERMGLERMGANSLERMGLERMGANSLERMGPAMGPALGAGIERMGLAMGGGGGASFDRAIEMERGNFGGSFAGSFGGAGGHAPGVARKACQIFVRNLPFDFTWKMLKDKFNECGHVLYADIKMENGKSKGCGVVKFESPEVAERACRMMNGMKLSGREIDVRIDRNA
# UniProt P51617, sequence (P51617 whole entry, looked up): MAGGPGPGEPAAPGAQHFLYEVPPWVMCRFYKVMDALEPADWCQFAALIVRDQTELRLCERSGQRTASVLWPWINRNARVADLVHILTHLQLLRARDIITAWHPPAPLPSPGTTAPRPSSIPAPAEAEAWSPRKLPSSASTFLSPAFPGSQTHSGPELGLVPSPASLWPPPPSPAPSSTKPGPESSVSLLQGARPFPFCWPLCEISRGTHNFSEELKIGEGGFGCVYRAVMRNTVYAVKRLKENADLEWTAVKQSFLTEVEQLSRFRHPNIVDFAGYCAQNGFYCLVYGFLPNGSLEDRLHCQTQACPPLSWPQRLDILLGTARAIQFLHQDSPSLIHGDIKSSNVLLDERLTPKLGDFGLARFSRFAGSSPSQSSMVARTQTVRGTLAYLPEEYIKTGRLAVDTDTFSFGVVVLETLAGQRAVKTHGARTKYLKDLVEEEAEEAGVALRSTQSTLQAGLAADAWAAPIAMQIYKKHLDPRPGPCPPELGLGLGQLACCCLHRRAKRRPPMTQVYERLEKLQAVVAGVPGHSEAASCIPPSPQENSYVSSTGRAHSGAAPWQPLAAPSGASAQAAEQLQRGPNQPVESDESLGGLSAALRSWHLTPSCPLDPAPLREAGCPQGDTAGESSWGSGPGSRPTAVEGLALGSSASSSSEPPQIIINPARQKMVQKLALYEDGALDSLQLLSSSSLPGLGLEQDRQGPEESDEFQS
# UniProt P09211, sequence (P09211 whole entry, looked up): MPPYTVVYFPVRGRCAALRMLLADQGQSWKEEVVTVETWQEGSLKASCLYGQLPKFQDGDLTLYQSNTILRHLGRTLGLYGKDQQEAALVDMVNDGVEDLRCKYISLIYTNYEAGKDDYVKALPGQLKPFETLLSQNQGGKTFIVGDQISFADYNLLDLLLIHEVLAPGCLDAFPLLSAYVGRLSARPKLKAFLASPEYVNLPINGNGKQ
# UniProt P20839, sequence (P20839 whole entry, looked up): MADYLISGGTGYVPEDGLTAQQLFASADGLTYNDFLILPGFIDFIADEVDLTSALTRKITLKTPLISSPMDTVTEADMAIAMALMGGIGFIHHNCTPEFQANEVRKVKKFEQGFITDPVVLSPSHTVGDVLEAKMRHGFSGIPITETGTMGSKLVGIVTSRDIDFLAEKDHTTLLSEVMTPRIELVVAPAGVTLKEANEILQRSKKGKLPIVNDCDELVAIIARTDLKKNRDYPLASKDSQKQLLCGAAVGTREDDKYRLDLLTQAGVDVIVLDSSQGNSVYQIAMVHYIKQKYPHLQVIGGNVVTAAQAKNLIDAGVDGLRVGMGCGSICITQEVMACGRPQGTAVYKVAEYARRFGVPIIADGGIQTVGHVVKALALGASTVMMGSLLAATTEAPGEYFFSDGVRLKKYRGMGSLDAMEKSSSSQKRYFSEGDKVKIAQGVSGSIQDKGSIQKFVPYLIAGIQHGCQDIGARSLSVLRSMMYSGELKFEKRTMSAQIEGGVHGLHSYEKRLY
# UniProt Q8NEC7, sequence (Q8NEC7 whole entry, looked up): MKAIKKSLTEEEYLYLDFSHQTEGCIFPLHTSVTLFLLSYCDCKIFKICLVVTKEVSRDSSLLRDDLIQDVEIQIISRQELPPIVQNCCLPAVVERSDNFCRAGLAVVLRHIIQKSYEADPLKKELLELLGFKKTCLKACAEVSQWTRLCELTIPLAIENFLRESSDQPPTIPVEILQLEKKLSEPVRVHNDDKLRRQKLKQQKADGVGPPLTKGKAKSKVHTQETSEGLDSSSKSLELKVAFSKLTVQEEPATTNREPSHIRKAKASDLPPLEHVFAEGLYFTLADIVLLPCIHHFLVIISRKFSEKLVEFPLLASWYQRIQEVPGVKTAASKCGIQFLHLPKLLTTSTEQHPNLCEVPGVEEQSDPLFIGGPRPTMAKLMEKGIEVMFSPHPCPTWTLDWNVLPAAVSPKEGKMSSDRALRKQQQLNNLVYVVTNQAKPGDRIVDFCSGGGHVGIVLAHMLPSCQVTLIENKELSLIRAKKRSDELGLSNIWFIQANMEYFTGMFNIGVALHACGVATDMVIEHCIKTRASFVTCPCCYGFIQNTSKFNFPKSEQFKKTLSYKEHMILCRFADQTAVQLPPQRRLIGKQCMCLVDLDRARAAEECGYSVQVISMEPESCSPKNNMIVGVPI
# UniProt O15379, sequence (O15379 whole entry, looked up): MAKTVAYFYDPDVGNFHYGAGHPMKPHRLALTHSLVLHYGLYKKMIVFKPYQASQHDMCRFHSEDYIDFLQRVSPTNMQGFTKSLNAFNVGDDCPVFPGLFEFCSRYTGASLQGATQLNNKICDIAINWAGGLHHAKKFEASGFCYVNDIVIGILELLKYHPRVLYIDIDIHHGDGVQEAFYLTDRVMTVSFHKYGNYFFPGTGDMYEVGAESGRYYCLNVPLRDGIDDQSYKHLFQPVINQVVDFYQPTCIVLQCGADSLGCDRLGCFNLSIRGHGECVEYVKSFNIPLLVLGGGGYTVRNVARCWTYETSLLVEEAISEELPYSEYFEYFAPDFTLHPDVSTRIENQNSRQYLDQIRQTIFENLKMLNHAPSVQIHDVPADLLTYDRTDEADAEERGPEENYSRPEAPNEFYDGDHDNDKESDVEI
# UniProt Q92805, sequence (Q92805 whole entry, looked up): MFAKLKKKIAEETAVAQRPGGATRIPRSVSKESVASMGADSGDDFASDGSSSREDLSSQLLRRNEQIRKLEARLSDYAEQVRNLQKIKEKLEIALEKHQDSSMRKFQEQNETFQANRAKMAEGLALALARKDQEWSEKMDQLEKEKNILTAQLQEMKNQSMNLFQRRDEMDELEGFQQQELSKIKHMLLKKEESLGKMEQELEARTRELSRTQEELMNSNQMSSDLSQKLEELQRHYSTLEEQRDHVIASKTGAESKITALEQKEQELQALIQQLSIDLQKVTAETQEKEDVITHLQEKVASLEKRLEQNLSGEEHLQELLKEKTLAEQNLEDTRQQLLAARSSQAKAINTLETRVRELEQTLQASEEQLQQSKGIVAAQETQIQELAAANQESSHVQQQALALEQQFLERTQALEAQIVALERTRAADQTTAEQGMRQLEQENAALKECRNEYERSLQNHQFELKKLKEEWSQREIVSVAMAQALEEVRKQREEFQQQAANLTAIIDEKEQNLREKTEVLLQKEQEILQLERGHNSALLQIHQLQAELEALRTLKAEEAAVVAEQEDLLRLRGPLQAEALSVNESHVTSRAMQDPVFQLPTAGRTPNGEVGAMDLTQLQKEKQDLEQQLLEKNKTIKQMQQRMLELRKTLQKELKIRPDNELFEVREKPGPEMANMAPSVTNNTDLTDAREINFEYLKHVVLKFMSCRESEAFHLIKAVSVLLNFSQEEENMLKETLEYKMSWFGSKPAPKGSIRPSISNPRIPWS
row,Target,log2 fold change
1,HMGB1 (UniProt P09429),0.083 (inactive)
2,IGF2BP2 (UniProt Q9Y6M1),-0.239 (active)
3,GNB1 (UniProt P62873),0.064 (inactive)
4,IRAK1 (UniProt P51617),-0.359 (active)
5,GRK6 isoform 2 (UniProt P43250),-0.227 (inactive)
6,ICAM2 (UniProt P13598),0.148 (inactive)
7,IMMT (UniProt C9J406),0.174 (inactive)
8,GUSB (UniProt P08236),0.043 (inactive)
9,HSPA14 (UniProt Q0VDF9),-0.226 (active)
10,HNRNPH2 (UniProt P55795),-0.243 (active)
11,HDAC6 (UniProt Q9UBN7),0.513 (active)
12,HSP90AA4P (UniProt Q58FG1),0.047 (inactive)
13,KHK isoform 2 (UniProt P50053),0.045 (inactive)
14,GTF3C3 (UniProt Q9Y5Q9),-0.291 (active)
15,H4C1 (UniProt P62805),0.09 (inactive)
16,HSPB1 (UniProt P04792),-0.013 (inactive)
17,GNL3 (UniProt Q9BVP2),-0.142 (inactive)
18,KDM5C (UniProt P41229),-0.282 (active)

row,Target,log2 fold change
1,GOLGA1 (UniProt Q92805),0.07 (inactive)
2,KATNBL1 (UniProt Q9H079),-0.176 (inactive)
3,HNRNPM (UniProt P52272),-0.235 (active)
4,HEATR3 (UniProt Q7Z4Q2),-0.5 (active)
5,HNRNPUL1 (UniProt Q9BUJ2),0.122 (inactive)
6,HDGFL2 isoform 2 (UniProt Q7Z4V5),0.117 (inactive)
7,HNRNPLL (UniProt Q8WVV9),-0.653 (active)
8,HDAC3 (UniProt O15379),-0.264 (active)
9,IMPDH1 isoform 6 (UniProt P20839),-0.897 (active)
10,HDHD5 (UniProt Q9BXW7),-0.249 (active)
11,KDM6A (UniProt O15550),-0.299 (active)
12,ILKAP (UniProt Q9H0C8),-0.288 (active)
13,IRF2BPL (UniProt Q9H1B7),-0.324 (active)
14,GSTP1 (UniProt P09211),-0.352 (active)
15,GLUL (UniProt P15104),0.13 (inactive)
16,GSE1 (UniProt Q14687),-0.286 (active)
17,GSTCD (UniProt Q8NEC7),-0.356 (active)
18,HMGN4 (UniProt O00479),0.192 (inactive)

# Compound: O=C(O)c1ccc2c(c1)nc(Nc1cccc(Cl)c1)c1ccncc12 [silmitasertib]
# Assay: as above
# Summary of the method: as §1
row,Target,log2 fold change
1,HMGB1 (UniProt P09429),0.017 (inactive)
2,IGF2BP2 (UniProt Q9Y6M1),0.088 (inactive)
3,GNB1 (UniProt P62873),0.041 (inactive)
4,IRAK1 (UniProt P51617),0.205 (inactive)
5,GRK6 isoform 2 (UniProt P43250),0.48 (active)
6,ICAM2 (UniProt P13598),-0.029 (inactive)
7,IMMT (UniProt C9J406),0.092 (inactive)
8,GUSB (UniProt P08236),0.015 (inactive)
9,HSPA14 (UniProt Q0VDF9),0.035 (inactive)
10,HNRNPH2 (UniProt P55795),0.005 (inactive)
11,HDAC6 (UniProt Q9UBN7),0.016 (inactive)
12,HSP90AA4P (UniProt Q58FG1),-0.087 (inactive)
13,KHK isoform 2 (UniProt P50053),0.018 (inactive)
14,GTF3C3 (UniProt Q9Y5Q9),0.018 (inactive)
15,H4C1 (UniProt P62805),0.007 (inactive)
16,HSPB1 (UniProt P04792),-0.027 (inactive)
17,GNL3 (UniProt Q9BVP2),0.008 (inactive)
18,KDM5C (UniProt P41229),0.015 (inactive)

row,Target,log2 fold change
1,GOLGA1 (UniProt Q92805),0.01 (inactive)
2,KATNBL1 (UniProt Q9H079),-0.02 (inactive)
3,HNRNPM (UniProt P52272),0.022 (inactive)
4,HEATR3 (UniProt Q7Z4Q2),0.013 (inactive)
5,HNRNPUL1 (UniProt Q9BUJ2),0.012 (inactive)
6,HDGFL2 isoform 2 (UniProt Q7Z4V5),-0.013 (inactive)
7,HNRNPLL (UniProt Q8WVV9),0.035 (inactive)
8,HDAC3 (UniProt O15379),-0.027 (inactive)
9,IMPDH1 isoform 6 (UniProt P20839),-0.003 (inactive)
10,HDHD5 (UniProt Q9BXW7),0.043 (inactive)
11,KDM6A (UniProt O15550),-0.059 (inactive)
12,ILKAP (UniProt Q9H0C8),0.053 (inactive)
13,IRF2BPL (UniProt Q9H1B7),0.02 (inactive)
14,GSTP1 (UniProt P09211),0.127 (inactive)
15,GLUL (UniProt P15104),0.006 (inactive)
16,GSE1 (UniProt Q14687),-0.006 (inactive)
17,GSTCD (UniProt Q8NEC7),0.024 (inactive)
18,HMGN4 (UniProt O00479),-0.012 (inactive)
